Bioassay records (PubChem BioAssay)
Hedgehog inh – Sonic Hedgehog pathway inhibition; AID 2313; 2.1% of 22,000 active; Shh-LIGHT2 Gli-luciferase reporter, 30 h; inhibition, % (concentration not given with the values);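 active means mean inhibition across valid replicates above about 65%, limit read from the data; inconclusive means mean under the limit, yet half or more replicates past it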;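 further: pathway switched on by Shh-conditioned medium diluted 1 in 25 in low serum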
PD-1 reversal – reversal of PD-1 mediated T-cell inhibition; primary human CD4 T cells, PD-L1 beads, CellTiter-Glo 96 h; activation, % (concentration not given with the values); 29,000 tested, under 10 active; call rule not given here;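 further: 0% = median vehicle wells and 100% = positive control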
NOMO-1 viab – STK33 inhibitor candidate reducing NOMO-1 cell viability. NOMO-1 AML viability, CellTiter-Glo luminescence, 72 h. inhibition, % (test concentration not listed). 7.5% of 37,000 active; in the data active means inhibition above about 80%; inconclusive means no clear call, values can overlap the other calls
MITF inhib – blocks MITF activity. 0.28% of 37,000 active. TRPM1 promoter luciferase, luminescence, 24 h. inhibition, % (test concentration not listed); in the data active means inhibition above about 85%; inconclusive means no clear call, values can overlap the other calls; inactive means below about 68%;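 further: human melanocyte line stably carrying TRPM1 promoter luciferase reporter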
Active calls of the source: *; ? = inconclusive; / = no result given. Hits are enriched below; roughly 8.1% of the tested compounds scored in any of these assays.

SMILES | Hedgehog inh | PD-1 reversal | NOMO-1 viab | MITF inhib
O=C(CSc1nnc(COc2ccccc2)o1)Nc1ccccc1 | -1 | 0 | 14 | 6
C[C@H]1CN([C@@H](C)CO)C(=O)c2cc(NC(=O)Nc3ccc(F)cc3)ccc2O[C@H]1CN(C)Cc1ccc(C(F)(F)F)cc1 | 14 | -3 | 52 | 30
C[C@H](CO)N1C[C@H](C)[C@@H](CN(C)Cc2ccccc2)Oc2c(NC(=O)Nc3ccc(C(F)(F)F)cc3)cccc2C1=O | -43 | -7 | 115* | 46
Cc1noc(C)c1S(=O)(=O)Nc1cccc2c1O[C@H](CN(C)Cc1ccc(C(=O)Nc3ccccc3N)cc1)[C@H](C)CN([C@H](C)CO)C2=O | / | 0 | 118* | 11
C[C@@H]1CN([C@H](C)CO)C(=O)c2cc(NC(=O)Cc3cn(C)c4ccccc34)ccc2O[C@@H]1CN(C)Cc1ccc(-c2ccccc2)cc1 | / | / | 112* | 7
COc1ccc(S(=O)(=O)Nc2ccc(Br)c3cccnc23)c([N+](=O)[O-])c1 | / | -9 | 128* | 54
Cc1ccc(S(=O)(=O)N(C)C[C@@H]2Oc3ccc(NC(=O)Nc4ccc(C(F)(F)F)cc4)cc3C(=O)N([C@H](C)CO)C[C@@H]2C)cc1 | 17 | -2 | 115* | 65
CCOC(=O)c1[nH]c(C(=O)O)c(CC)c1C | -23 | 0 | 18 | -22
CCOC(=O)c1c(CN(CC)CC)oc2ccc(OC)cc12 | 28 | 0 | 8 | -2
COc1ccc(CCn2c(=S)[nH]c3cc(C(F)(F)F)ccc32)cc1OC | 51 | -3 | 32 | 4
C[C@H]1CN([C@@H](C)CO)C(=O)Cc2cc(NS(C)(=O)=O)ccc2O[C@@H]1CN(C)Cc1ccc(Cl)c(Cl)c1 | 28 | / | 98* | 15
C=C1CCC2C(C(=O)O)=COC(O[C@@H]3O[C@H](CO)[C@@H](O)[C@H](O)[C@H]3O)C12 (some centres undefined) | -26 | 1 | 3 | 3
C[C@H](CO)N1C[C@H](C)[C@H](CN(C)Cc2ccncc2)Oc2ccc(NC(=O)CCCCCC(=O)Nc3ccccc3N)cc2CC1=O | / | 0 | 49 | -14
C[C@@H]1CN([C@H](C)CO)C(=O)c2cc(NC(=O)Cc3cn(C)c4ccccc34)ccc2O[C@H]1CN(C)Cc1ccccc1 | / | / | 53 | 12
O=C(NCc1cccnc1)c1cnn2c1NC(c1ccccc1)CC2C(F)(F)F (centres undefined) | / | 0 | 13 | -2
C[C@@H]1CN([C@@H](C)CO)C(=O)Cc2cc(NC(=O)Nc3ccc(F)cc3)ccc2O[C@@H]1CN(C)Cc1ccc(Cl)c(Cl)c1 | -13 | -3 | 103* | 29
C[C@@H]1CN([C@H](C)CO)C(=O)c2cccc(NC(=O)Nc3ccc4c(c3)OCO4)c2O[C@H]1CN(C)C(=O)Nc1ccc2c(c1)OCO2 | 19 | 1 | -11 | -3
NCCOc1ccc(Cl)cc1 | ? | -4 | 111* | -35
C[C@@H]1CN([C@H](C)CO)C(=O)c2cccc(NC(=O)c3ccc(-c4nccs4)cc3)c2O[C@@H]1CN(C)CC1CCCCC1 | -4 | 0 | 2 | -9
C[C@@H]1CN([C@@H](C)CO)C(=O)c2cccc(NC(=O)Nc3ccc(C(F)(F)F)cc3)c2O[C@H]1CN(C)C(=O)Nc1ccc(F)cc1 | -84 | -5 | 117* | 31
COc1ccc2c(c1OC)C(=O)OC2[C@H]1c2c(cc3c(c2OC)OCO3)CCN1C (some centres undefined) | -38 | / | 37 | -2
CC1CCC2C(C)(C)C(=O)CC[C@]2(C)C12Cc1c(O)cc3c(c1O2)CN(C(CCC(=O)O)C(=O)O)C3=O (some centres undefined) | -6 | 1 | 1 | 6
N#C/C(=N\O)C(=O)c1ccco1 | -22 | 1 | 12 | -6
O=C(O)COc1cccc(-c2nc3ccccc3s2)c1 | / | 0 | 27 | 105*
Cc1ccnc(NC(c2cccc(Cl)c2)c2ccc3ccc(C)nc3c2O)c1 (centres undefined) | / | / | 118* | 56
CCCOc1ccc(C2C3=C(CCCC3=O)OC3=C2C(=O)CCC3)cc1OCC | 14 | 0 | 38 | 15
CCN(CC)C(=S)C(=O)Nc1cc(C(F)(F)F)cc(C(F)(F)F)c1 | 57 | -2 | 109* | 13
COc1ccc(C(=O)n2nc(-c3ccc(Cl)cc3)nc2NCc2ccco2)cc1OC | / | / | 36 | -79
NNC(=O)CCCSc1nc2ccccc2s1 | -3 | 0 | 9 | 52
C[C@@H]1CCCCO[C@@H](CN(C)S(=O)(=O)c2cccs2)[C@@H](C)CN([C@H](C)CO)C(=O)c2cc(NC(=O)Nc3ccc(C(F)(F)F)cc3)ccc2O1 | -9 | / | 40 | 11
